Bioassay records deposited in PubChem BioAssay by National Center for Advancing Translational Sciences (NCATS).
The full list was thinned out, with hits kept by preference.
TDP1 cell CPT: DT40-hTDP1 cell growth loss with CPT | chicken DT40 Tdp1-/-;hTDP1 cells + 20 nM CPT, ATP luminescence, 48 h | Potency, µM (series often up to 46.2 µM), for inactives: at the highest dose activity change, negative = growth inhibition, usual class: inhibitors | 420,000 compounds, 12% hits | AID 686979; also: potency is read from the fitted curve at half-maximal effect; nearly all actives have a fitted effect of over 55% in size
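Chicken DT40 Tdp1-/- cells complemented with human TDP1, 400 cells/well, exposed to compounds plus 20 nM camptothecin for at least 48 h at 37 C; viability read as ATP content by CellTiter-Glo luminescence.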
TDP1 cell noCPT: qHTS for Inhibitors of human tyrosyl-DNA phosphodiesterase 1 (TDP1): qHTS in cells in absence of CPT. Potency, µM (top dose mostly 46.2 µM), inactives show at the top dose activity change, negative = growth inhibition, hits mostly inhibitors. DT40 Tdp1-/- hTDP1 cells, no CPT, ATP luminescence, 48 h. AID 686978, 2013. 420,000 compounds, 15% hits; also: potency is read from the fitted curve at half-maximal effect; nearly all actives have a fitted effect of over 55% in size
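Growth kinetics read by CellTiter-Glo luminescence after ≥48 hr at 37 °C. Cells: DT40 Tdp1-/- stably carrying human TDP1, 400 per well, compound exposure in the absence of CPT (DMSO vehicle).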
ALOX12 inh: inhibitors of human 12S-lipoxygenase ALOX12 | P18054 | purified 12hLO, xylenol orange hydroperoxide absorbance | Potency, µM (highest dose often 108 µM), for inactives: at the highest dose activity change, negative = inhibition, hits mostly inhibitors | 580,000 compounds, 1.1% hits | AID 1671190; also: potency is read from the fitted curve at half-maximal effect
Target sequence (P18054 whole entry, looked up): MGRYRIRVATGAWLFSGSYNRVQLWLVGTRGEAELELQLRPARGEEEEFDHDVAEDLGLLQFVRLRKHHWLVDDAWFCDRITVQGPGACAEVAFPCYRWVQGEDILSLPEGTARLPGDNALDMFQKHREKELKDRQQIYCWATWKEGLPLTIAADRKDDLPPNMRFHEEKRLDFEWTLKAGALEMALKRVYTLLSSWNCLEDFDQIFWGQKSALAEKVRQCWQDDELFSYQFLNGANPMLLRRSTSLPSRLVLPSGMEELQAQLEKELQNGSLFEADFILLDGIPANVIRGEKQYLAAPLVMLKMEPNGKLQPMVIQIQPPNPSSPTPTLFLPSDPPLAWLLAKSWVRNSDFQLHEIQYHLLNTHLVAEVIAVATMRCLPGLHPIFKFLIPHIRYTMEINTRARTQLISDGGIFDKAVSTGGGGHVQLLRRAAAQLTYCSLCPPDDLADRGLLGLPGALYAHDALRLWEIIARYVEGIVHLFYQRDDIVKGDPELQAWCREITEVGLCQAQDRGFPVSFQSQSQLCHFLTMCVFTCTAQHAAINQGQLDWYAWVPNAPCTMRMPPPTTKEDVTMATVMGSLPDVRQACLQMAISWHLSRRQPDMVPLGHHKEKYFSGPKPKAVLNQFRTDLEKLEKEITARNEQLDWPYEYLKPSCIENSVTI
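Hydroperoxide product was detected by ferrous iron/xylenol orange as the 573 to 405 nm absorbance ratio. Arachidonic acid at 40 uM (final) was turned over for 30 min at room temperature by 150 nM human 12hLO, pH 7.0 Hepes buffer, after 15 min compound preincubation.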
IL1B secr inh: inhibitors of inflammasome signaling (IL-1 beta secretion). 360,000 compounds, 4.7% hits. activity change, % at 57.5 µM. THP-1 LPS/ATP IL-1B secretion, AlphaLISA, 16 h; stronger effect = lower value; in the data active = activity change below about -50%; inconclusive = mostly about -30% to -49%
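Secreted IL-1B measured by AlphaLISA bead assay after 16 h compound exposure of THP-1 cells; compounds (final up to 57.5 uM) added 1 h before LPS (250 ng/mL) and ATP (1.25 mM) stimulation; lower signal means less secretion.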
HT1080 IDH1KD tx: toxicity to HT-1080 IDH1 knockdown cells (counter line); HT-1080 IDH1 knockdown viability, ATP luminescence, 48 h; Potency, µM (highest dose often 46.1 µM), for inactives: top-dose activity, negative = toxicity, hits mostly cytotoxic; 360,000 compounds, 2% hits; AID 686971;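 also: potency is read from the fitted curve at half-maximal effect; 0% = DMSO wells and -100% = cell-free medium wells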
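Knockdown cells (IDH1KD HT-1080) received compounds 2 h after plating at 750 cells/well and were kept 48 h at 37 °C in 5% FBS RPMI. A CellTiter-Glo luminescence read gave % activity for curve fitting.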
HT1080NT lethal: kills 2HG-producing HT-1080-NT fibrosarcoma cells. HT-1080-NT fibrosarcoma viability, CellTiter-Glo ATP luminescence, 48 h. Potency, µM (series often up to 46.1 µM), for inactives: at the highest dose activity, negative = less viability, actives largely listed as cytotoxic. 360,000 compounds, 1.6% hits. AID 686970;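 also: NT is the 2HG producing partner of a matched IDH1 knockdown line; potency is read from the fitted curve at half-maximal effect; 0% = DMSO-treated cells and -100% = media-only wells without cells; nearly all actives have a fitted effect of over 55% in size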
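Viability of the 2HG-overproducing fibrosarcoma line after 48 hours of compound exposure at 37 degrees C was determined by luminescence with CellTiter-Glo, and concentration-effect curves were then fitted and categorized.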
Active calls of the source: *; ? = inconclusive; · = no result given; ! = a repeat was not active; [ ] = another dose, or the depositor's remark. Unless noted, calls follow the shape of the dose curve; as a rule, active = well fitted curve in the direction sought with a large enough effect; inconclusive = small, poorly fitted or top-dose-only effect, or another doubt; inactive = no such curve, though single readings can be large; an effect the other way counts as inactive or inconclusive. Unless noted, % is scaled to controls: 0 for no effect and ±100 for the full control effect.

SMILES	TDP1 cell CPT	TDP1 cell noCPT	ALOX12 inh	IL1B secr inh	HT1080 IDH1KD tx	HT1080NT lethal
O=C(Nc1ccc2nc(SCC(=O)N3CCc4ccccc43)sc2c1)c1cccc(F)c1	3.7µM*	4.1µM*	-4%	·	·	·
CCc1ccc(-c2cc3c(=O)[nH]nc(SCC(=O)NC(C)CC)n3n2)cc1 (stereo not drawn)	·	·	0%	·	·	·
Cc1cccc(CNC(=O)c2ccc(NC(=O)N3CCSc4ncccc43)cc2)c1	-7%	-35%	-12%	·	·	·
CC(=O)c1cccc(C(=O)N2CCC3(CC2)N=C(c2ccc(C)cc2)NO3)c1	·	·	-9%	·	·	·
COc1ccc(N(C(=O)/C=C/C(=O)Nc2cc(C)on2)C(C(=O)NC2CCCC2)c2ccccc2C)cc1 (stereo not drawn)	?	21µM*	-7%	-87*	?	?
CCN(Cc1ccccc1)Cc1c(O)ccc2c(=O)c(-c3ccc(Cl)cc3)coc12	?	21µM*	?	·	·	·
O=C(Cn1c(-c2ccccc2)cc2ccccc21)NCCC(=O)N1CCCC1	·	·	0%	·	·	·
COc1cc(O)c(C(CCN2CCCCC2)c2ccc(N(C)C)cc2)c(OC)c1 (stereo not drawn)	16µM*	6.5µM*	-4%	?	-2%	-3%
CCCNC(=O)c1ccccc1NC(=O)c1ccc(CSc2ccccc2)cc1	?	21µM*	238%	0	-17%	-25%
CC(C)CCN1CCC(N2CCN(S(=O)(=O)c3ccc4c(c3)CCC4)CC2)C1=O (stereo not drawn)	·	·	-6%	·	·	·
Cc1cc(=O)oc(C)c1C(=O)Nc1cc(C(F)(F)F)cc(C(F)(F)F)c1	·	·	-1%	·	·	·
CCN(CC)CC(=O)Nc1ccc(Oc2ccc(NC(=O)CN(CC)CC)cc2)cc1	1%	-15%	7%	-58*	-10%	?
CCCS(=O)(=O)N[C@@H]1CN(Cc2ccccn2)C[C@H]1CN(C)C	·	·	130%	·	·	·
O=C(c1cc(-c2ccccc2)nn1-c1ccccc1)N1CCN(S(=O)(=O)c2c(F)cccc2F)CC1	13µM*	?	-5%	-9	0%	2%
O=C(CCCN1C(=O)/C(=C/c2ccccc2Cl)SC1=S)NNC(=O)c1ccccc1	18µM*	16µM*	5%	-102*	10%	5%
Cc1ccc(N(Cc2ccccc2)C(=O)c2cc(S(=O)(=O)N3CCOCC3)ccc2C)cc1	21µM*	13µM*	-8%	8	-10%	0%
Cc1ccc(-c2ccc(C(=O)NCc3ccccc3)o2)c2ccccc12	23µM*	?	-28%	-22	-6%	-1%
N#Cc1ccc(Cn2c(=O)n(CCC(=O)NCCc3ccc(Cl)cc3)c(=O)c3sccc32)cc1	·	·	-11%	·	·	·
CC(=O)NCc1ccc(-c2csc(-c3ccc(C(C)C)cc3)n2)o1	·	·	25%	·	·	·
O=C1NN(c2ccccc2)C(=O)/C1=C/c1ccc(-c2ccc(Cl)c(C(=O)O)c2)o1	2%	-1%	?	47	-8%	-13%
O=C(C[n+]1ccc2ccccc2c1)c1ccc(O)c(O)c1	-4%	-24%	·	·	·	·
CCc1noc(-c2cccn3c(CNC(=O)c4cc(Cl)ccc4F)nnc23)n1	·	·	86%	·	·	·
Cc1cc[n+]2c3c(cccc13)CCC2	21µM*	18µM*	22%	44	-9%	7%
O=C1c2ccccc2C(=O)N1c1ccccc1	1%	7%	0%	-19	7%	9%
COc1ccc(OC)c(NS(=O)(=O)c2ccc(Br)s2)c1	16µM*	18µM*	0%	·	·	·
SMILES	TDP1 cell CPT	TDP1 cell noCPT	ALOX12 inh	IL1B secr inh	HT1080 IDH1KD tx	HT1080NT lethal
O=C(CCCOc1ccc(Cl)cc1Cl)N/N=C\C1CCCCC1	-17%	-8%	-2%[57.4 µM]	-51*	-8%	0%
O=C1CCCN1CCC1CCN(C2CC(=O)N(c3ccc(F)cc3)C2=O)CC1 (stereo not drawn)	18µM*	21µM*	-5%	20	-30%	2%
Cc1nc(NC(=O)CNC(=O)c2ccoc2)sc1C	·	·	31%	·	·	·
Cc1ccc(NC(=O)c2csc3c2CCCCC3)cc1C	·	·	-14%	·	·	·
CC(C(=O)N1CCOCC1)n1ccc2cc(S(=O)(=O)N3CCCCCC3)ccc21 (stereo not drawn)	·	·	-26%	·	·	·
NC(=O)c1ccc(C(=O)N2CCC(c3nc4cc(Cl)ccc4o3)CC2)cc1	·	·	-2%	·	·	·
CCCOc1ccc(C(=O)Nc2ccc(S(=O)(=O)N3C[C@@H]4C[C@@H](C3)c3cccc(=O)n3C4)cc2)cc1	?	13µM*	-28%	32	?	8.2µM*
CCc1nc2sc(C(C)=O)c(N)c2c2c1CCCC2	?	15µM*	?	-2	0%	-2%
O=C(CSc1ccc(F)cc1)Nc1ccc(Br)cc1	-30%	18µM*	-12%	0	-5%	2%
CC(=O)Nc1cccc(-c2ccnc3c2CC(C(=O)NCC2CC2)O3)c1 (stereo not drawn)	?	?	-18%	36	?	-20%
CCN(CC)S(=O)(=O)c1cc(NC(=O)C(C)N2CCc3ccccc32)ccc1C (stereo not drawn)	?	26µM*	7%	?	-24%	?
CC(C)c1ccc(-c2csc3ncnc(N4CCN(C)CC4)c23)cc1	16µM*	12µM*	?	-92*	21µM*	16µM*
Cn1c(=O)oc2cc(S(=O)(=O)NCc3ccncc3)ccc21	8.2µM*	8.2µM*	?	75	-16%	-3%
CCN(CC)S(=O)(=O)c1ccc(Cl)c(C(=O)Nc2cc(C)nn2-c2ccccc2)c1	18µM*	?	-17%	-18	-11%	-4%
CCOC(=O)c1ccc(NS(=O)C23CC4CC(CC(C4)C2)C3)cc1 (stereo not drawn)	?	-10%	7.1µM*	12	-3%[9.24 µM]	?
CCN1CCN(S(=O)(=O)c2ccc(Cl)c(C(=O)N(CCc3ccccc3)Cc3ccccc3)c2)CC1	23µM*	23µM*	?	-13	?	?
O=C1NC[C@@H](CCC(=O)N2CCCC2)N2C[C@@H](NCc3ccccc3)C[C@@H]12	·	·	93%[176 µM]	·	·	·
O=C(Nc1cccc(-c2nnc3n2CCCC3)c1)c1nccc2ccccc12	·	·	44%	·	·	·
